The values below come from the supplement of paper PMC8728848.

Common to all, as to test: glycan array binding signal (z-score within array); higher = stronger binding
Common to all, as to conditions: glycan notation: IUPAC condensed, linker removed

The target in assay [1] is Fuc(a1-2)Gal(b1-3)GlcNAc(b1-3)[Fuc(a1-2)Gal(b1-3)GlcNAc(b1-6)]GalNAc. The method, boiled down:
(§1)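 Glycan array data came from 3228 arrays in the Consortium for Functional Glycomics database, and only arrays with an available protein sequence were kept. Glycan names were put into IUPAC-condensed notation, and columns mapping to the same glycan were averaged. The binding signal is a within-array Z-score, averaged across arrays of one protein sequence run at different concentrations or buffers and across linkers. A negative Z-score can be read as non-binding.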

The target of assay [2] is Fuc(a1-2)Gal(b1-3)[Fuc(a1-4)]GlcNAc(b1-3)[Gal(b1-4)GlcNAc(b1-6)]Gal(b1-4)Glc. In short, it runs like this: as §1
In assay [3] the target is Fuc(a1-2)Gal(b1-4)GlcNAc(b1-3)Gal(b1-4)GlcNAc(b1-3)Gal(b1-4)GlcNAc. The method, boiled down: as §1
In assay [4] the target is Fuc(a1-2)Gal(b1-4)GlcNAc(b1-6)GalNAc. In short, it runs like this:
as §1

Assay [5] addresses Fuc(a1-2)[Gal(a1-3)]Gal(b1-3)GlcNAc(b1-2)Man(a1-3)[Fuc(a1-2)[Gal(a1-3)]Gal(b1-3)GlcNAc(b1-2)Man(a1-6)]Man(b1-4)GlcNAc(b1-4)[Fuc(a1-6)]GlcNAc. The method, boiled down:
as §1

For assay [6], the target named is Fuc(a1-2)[Gal(a1-3)]Gal(b1-3)GlcNAc(b1-6)GalNAc. The method, boiled down: as §1
The target of assay [7] is Fuc(a1-2)[GalNAc(a1-3)]Gal(b1-3)GlcNAc(b1-3)GalNAc. The method, boiled down:
as §1

The target in assay [8] is Fuc(a1-3)[Gal(b1-4)]GlcNAc(b1-2)Man(a1-3)[Fuc(a1-3)[Gal(b1-4)]GlcNAc(b1-2)Man(a1-6)]Man(b1-4)GlcNAc(b1-4)GlcNAc. In short, it runs like this:
as §1

Assay [9] concerns the target Gal(a1-3)Gal(b1-3)GlcNAc(b1-2)Man(a1-3)[Gal(a1-3)Gal(b1-3)GlcNAc(b1-2)Man(a1-6)]Man(b1-4)GlcNAc(b1-4)GlcNAc. The method, boiled down: as §1
The target in assay [10] is Gal(a1-3)Gal(b1-3)[Fuc(a1-4)]GlcNAc(b1-2)Man(a1-3)[Gal(a1-3)Gal(b1-3)[Fuc(a1-4)]GlcNAc(b1-2)Man(a1-6)]Man(b1-4)GlcNAc(b1-4)GlcNAc. The method, boiled down: as §1
The target of another assay is Gal(b1-2)Gal. The method, boiled down: as §1
The target in a further assay is Gal(b1-3)Gal. In short, it runs like this:
as §1

Assay [11] has as its target Gal(b1-3)GalNAc(a1-3)[Fuc(a1-2)]Gal(b1-4)GlcNAc. In short, it runs like this:
as §1

The target in assay [12] is Gal(b1-3)GlcNAc(a1-6)Gal(b1-4)GlcNAc. In short, it runs like this:
as §1

Assay [13] deals with Gal(b1-3)[Fuc(a1-4)]GlcNAc(b1-6)GalNAc. The method, boiled down:
as §1

The target of assay [14] is Gal(b1-3)[GlcNAc(b1-6)]GalNAc. The method, boiled down: as §1
For assay [15], the target named is Gal(b1-4)GlcNAc(b1-2)Man(a1-3)[Gal(b1-4)GlcNAc(b1-2)Man(a1-6)][GlcNAc(b1-4)]Man(b1-4)GlcNAc(b1-4)[Fuc(a1-6)]GlcNAc. The method, boiled down: as §1
Assay [16] addresses Gal(b1-4)GlcNAc(b1-2)Man(a1-3)[GlcNAc(b1-2)Man(a1-6)]Man(b1-4)GlcNAc(b1-4)GlcNAc. In short, it runs like this: as §1
In assay [17] the target is Gal(b1-4)GlcNAc(b1-2)[Gal(b1-4)GlcNAc(b1-4)]Man(a1-3)[GlcNAc(b1-4)][Gal(b1-4)GlcNAc(b1-2)[Gal(b1-4)GlcNAc(b1-6)]Man(a1-6)]Man(b1-4)GlcNAc(b1-4)GlcNAc. In short, it runs like this:
as §1

Assay [18] has as its target Gal(b1-4)GlcNAc(b1-3)Gal(b1-3)GalNAc. In short, it runs like this: as §1
The target of assay [19] is Gal(b1-4)GlcNAc(b1-3)Gal(b1-4)GlcNAc(b1-2)[Gal(b1-4)GlcNAc(b1-3)Gal(b1-4)GlcNAc(b1-6)]Man(a1-6)[Gal(b1-4)GlcNAc(b1-3)Gal(b1-4)GlcNAc(b1-2)Man(a1-3)]Man(b1-4)GlcNAc(b1-4)[Fuc(a1-6)]GlcNAc. The method, boiled down: as §1
The target in assay [20] is Gal(b1-4)GlcNAc(b1-3)Gal(b1-4)GlcNAc(b1-3)Gal(b1-4)GlcNAc(b1-2)Man(a1-3)[Gal(b1-4)GlcNAc(b1-3)Gal(b1-4)GlcNAc(b1-3)Gal(b1-4)GlcNAc(b1-2)Man(a1-6)]Man(b1-4)GlcNAc(b1-4)GlcNAc. The method, boiled down: as §1
The target of assay [21] is Gal(b1-4)GlcNAc(b1-3)Gal(b1-4)GlcNAc(b1-3)Gal(b1-4)GlcNAc(b1-2)Man(a1-3)[Gal(b1-4)GlcNAc(b1-3)Gal(b1-4)GlcNAc(b1-3)Gal(b1-4)GlcNAc(b1-2)Man(a1-6)]Man(b1-4)GlcNAc(b1-4)[Fuc(a1-6)]GlcNAc. The method, boiled down: as §1

Many of the other results were omitted from the sample, so the strongest signals are more common in it than they were.

B1: AntigenI/IIC123 (Streptococcus mutans), C9E3B4 (protein)
chain: MASMTGGQQMGRIHFHYFKLAVQPQVNKEIRNNNDINIDRTLVAKQSVVKFQLKTADLPAGRDETTSFVLVDPLPSGYQFNPEATKAASPGFDVTYDNATNTVTFKATAATLATFNADLTKSVATIYPTVVGQVLNDGATYKNNFTLTVNDAYGIKSNVVRVTTPGKPNDPDNPNNNYIKPTKVNKNENGVVIDGKTVLAGSTNYYELTWDLDQYKNDRSSADTIQKGFYYVDDYPEEALELRQDLVKITDANGNEVTGVSVDNYTNLEAAPQEIRDVLSKAGIRPKGAFQIFRADNPREFYDTYVKTGIDLKIVSPMVVKKQMGQTGGSYENQAYQIDFGNGYASNIIINNVPKINPKKDVTLTLDPADTNNVDGQTIPLNTVFNYRLIGGIIPADHSEELFEYNFYDDYDQTGDHYTGQYKVFAKVDITFKDGSIIKSGAELTQYTTAEVDTAKGAITIKFKEAFLRSVSIDSAFQAESYIQMKRIAVGTFENTYINTVNGVTYSSLEHHHHHH
B1: the “glycan array binding signal (z-score)” value in assay [1] was 3.07; in assay [2] it was -0.704; in assay [3] it was -0.137; in [4], 3.81; in [5] it was 0.417; in [6], -1.42. Besides, the “glycan array binding signal (z-score)” value in [7] was 2.85; in [8], -0.441; in assay [9], 3.54; in [10], 3.25; in the assay with Gal(b1-2)Gal it was -0.762; in the assay with Gal(b1-3)Gal, -1.1. Moreover, the “glycan array binding signal (z-score)” value in assay [11] is -0.841; in assay [12] it was -1.82; in [13], 1.06; in assay [14] it was 0.715; in assay [15] it was -1.3; in assay [16], -0.939. Further, the “glycan array binding signal (z-score)” value in [17] was 0.437; in [18], 0.003; in assay [19], 4.84; in assay [20] it was 2.33; in assay [21], 3.9.
